From PubChem BioAssay
This is a sample that favours compounds with a hit; in the whole collection about 19% have one here.
DT40 TDP1 CPT – qHTS for Inhibitors of human tyrosyl-DNA phosphodiesterase 1 (TDP1): qHTS in cells in presence of CPT; chicken DT40 Tdp1-/-;hTDP1 cells + 20 nM CPT, ATP luminescence, 48 h; actives 12% (n = 420,000); AID 686979, 2013; Potency, µM (top dose mostly 46.2 µM), for the others: top-dose activity change, negative = growth inhibition, usual class: inhibitors; also: potency is read from the fitted curve at half-maximal effect; nearly all actives have a fitted effect of over 55% in size
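Chicken DT40 Tdp1-/- cells stably complemented with human TDP1 were seeded at 400 cells/well in medium containing 20 nM camptothecin, exposed to pin-transferred compounds, and grown at 37 °C for at least 48 hr. Viability was read as ATP luminescence.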
ELG1 repair inh – qHTS screen for small molecules that inhibit ELG1-dependent DNA repair in human embryonic kidney (HEK293T) cells expressing luciferase-tagged ELG1; HEK293T ELG1-luciferase reporter, luminescence, 16 h; DNA damage induced by 5-fluorouridine; Potency, µM (top dose mostly 46.1 µM), for the others: at the highest dose activity change, negative = inhibition, actives largely listed as inhibitors; actives 2.3% (n = 330,000); also: potency is read from the fitted curve at half-maximal effect; nearly all actives have a fitted effect of over 55% in size
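DMSO vehicle served as the neutral condition. Each well held 2,000 cells given 5-fluorouridine plus compound; after 16 hr at 37 °C/5% CO2, ONE-Glo was added and luciferase measured 30 min later.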
HT1080-NT tox – qHTS for induction of synthetic lethality in tumor cells producing 2HG: qHTS for the HT-1080-NT fibrosarcoma cell line; HT-1080-NT fibrosarcoma viability, CellTiter-Glo ATP luminescence, 48 h; Potency, µM (top dose mostly 46.1 µM), for the others: at the highest dose activity, negative = less viability, hits mostly cytotoxic; actives 1.6% (n = 360,000); AID 686970, 2013;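 also: NT is the 2HG producing partner of a matched IDH1 knockdown line; potency is read from the fitted curve at half-maximal effect; 0% = DMSO-treated cells and -100% = media-only wells without cells; nearly all actives have a fitted effect of over 55% in size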
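750 cells/well, RPMI + 5% FBS; 2 h settle, compound pin-transfer, 48 h at 37 degrees C. CellTiter-Glo 10 min RT, luminescence. Normalized to DMSO and media-only wells.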
TDP1 cell noCPT – qHTS for Inhibitors of human tyrosyl-DNA phosphodiesterase 1 (TDP1): qHTS in cells in absence of CPT. DT40 Tdp1-/- hTDP1 cells, no CPT, ATP luminescence, 48 h. Potency, µM (series often up to 46.2 µM), for the others: top-dose activity change, negative = growth inhibition, actives largely listed as inhibitors. actives 15% (n = 420,000); also: potency is read from the fitted curve at half-maximal effect; nearly all actives have a fitted effect of over 55% in size
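Compound effects on proliferation are scored in DT40 Tdp1-/-;hTDP1 cells in the absence of CPT. ATP levels (CellTiter-Glo luminescence) are recorded after a ≥48 hr, 37 °C incubation.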
IL-1B inflam inh – qHTS for Inhibitors of Inflammasome Signaling: IL-1-beta AlphaLISA Primary Screen | THP-1 LPS/ATP IL-1B secretion, AlphaLISA, 16 h; hits give low values | actives 4.7% (n = 360,000) | activity change, % at 57.5 µM; in the data active = activity change below about -50%; inconclusive = mostly about -30% to -49%
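THP-1 cells pretreated 1 hr with compounds (up to 57.5 uM final), then stimulated with LPS (250 ng/mL final) plus ATP (1.25 mM final); secreted IL-1B measured by AlphaLISA after 16 hr, decreased signal indicating inhibition.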
HT1080 IDH1KD tx – qHTS for induction of synthetic lethality in tumor cells producing 2HG: qHTS for the HT-1080-IDH1KD cell line | HT-1080 IDH1 knockdown viability, ATP luminescence, 48 h | Potency, µM (top dose mostly 46.1 µM), for the others: top-dose activity, negative = toxicity, most hits filed as cytotoxic | actives 2% (n = 360,000) | AID 686971, 2013;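 also: potency is read from the fitted curve at half-maximal effect; 0% = DMSO wells and -100% = cell-free medium wells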
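% activity derives from luminescence (CellTiter-Glo), normalised to DMSO and no-cell wells. HT-1080-IDH1KD cells, 750/well, had 48 h compound exposure at 37 °C.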
Active calls of the source: *; ? = inconclusive; . = no result given. Unless noted, calls follow the shape of the dose curve; as a rule, active = well fitted curve in the direction sought with a large enough effect; inconclusive = small, poorly fitted or top-dose-only effect, or another doubt; inactive = no such curve, though single readings can be large; an effect the other way counts as inactive or inconclusive. Unless noted, % is scaled to controls: 0 for no effect and ±100 for the full control effect.

SMILES	DT40 TDP1 CPT	ELG1 repair inh	HT1080-NT tox	TDP1 cell noCPT	IL-1B inflam inh	HT1080 IDH1KD tx
Cn1c(S(=O)(=O)c2ccc([N+](=O)[O-])cc2)nc(Br)c1Br	21µM*	-11%	?	?	.	?
O=C(CSc1c2c(nc3cc(Cl)ccc13)CCCC2)N1CCN(c2ccccc2)CC1	7.3µM*	.	.	5.8µM*	.	.
O=[N+]([O-])c1c(NCCCO)cc(Sc2nc3ccccc3s2)c2nonc12	1.3µM*	-1%	11µM*	0.79µM*	?	6.3µM*
Cc1cc(OCC(=O)Nc2ccncc2)ccc1Cl	?	-26%	-12%	?	-6	-10%
Cc1ccc(/C=C/C(=O)Nc2ccncc2)o1	?	12%	10%	?	-22	0%
C[C@H](CO)N1C[C@H](C)[C@@H](CN(C)S(=O)(=O)c2ccccc2)Oc2c(NC(=O)C3CC3)cccc2C1=O	-1%	.	2%	0%	10	3%
CN(C)c1ccc(/C=N/N=C(N)N)cc1[N+](=O)[O-]	?	-9%	2%	13µM*	?	-29%
COc1ccc(CC/C(C)=N\NC(N)=O)cc1	4%	3%	16%	-17%	41	8%
O=c1cc(-c2ccc(O)c(O)c2)oc2cc(OC3OC(CO)C(O)C(O)C3O)cc(O)c12 (stereo not drawn)	5%	.	.	-2%	.	.
CN(CC(=O)Nc1ccc(OC(F)(F)F)cc1)C(=O)Cc1c(Cl)cccc1Cl	-14%	0%	-3%	?	-55*	-2%
CSc1ccc(S(=O)(=O)NCC(=O)OCC(=O)N2CCCCC2C)cc1[N+](=O)[O-] (stereo not drawn)	6%	2%	14%	2%	9	14%
OC1CCN(c2c3c(nc4cc(-c5ccc(F)cc5)nn24)CCC3)CC1	16µM*	?	-25%	?	-20	20%
CCCN(CC(=O)Nc1ccccc1C)C(=O)c1ccc(-c2ccc([N+](=O)[O-])cc2)o1	?	?	-4%	21µM*	-4	0%
COc1ccc(C(=O)NCCCSc2ccccc2)cc1F	-27%	4%	18%	?	-18	1%
Cc1ccc(N=C2C(=O)Nc3c(C)cccc32)cc1	-5%	-9%	3%	-22%	24	5%
O=C(CCN1CCN(c2ccccc2)CC1)Nc1ccc(Cl)cc1	0%	-30%	-12%	-25%	-8	-23%
O=c1oc2ccc3ccccc3c2cc1-c1nnc(Nc2cccc(F)c2)s1	-10%	.	.	-20%	.	.
Fc1ccc(Nc2ncnc3sccc23)cc1	-2%	-3%	-18%	-20%	-11	-6%
O=C(Nc1nc(-c2cccc([N+](=O)[O-])c2)cs1)C(c1ccccc1)c1ccccc1	?	-12%	-6%	?	-72*	-13%
CCCNC(=O)c1cc(C2CCCCN2C(=O)OCC(C)C)on1 (stereo not drawn)	-25%	.	-1%	-26%	9	16%
O=C(Cc1cccc(NC(=O)C2CCCN(C(=O)C3CCCCC3)C2)c1)Nc1cccc(C(=O)N2CCCC2)c1 (stereo not drawn)	-27%	?	0%	-15%	0	2%
CCOC(=O)C1CCCCN1C(=O)c1cc2ccc(OC)cc2c2cc(OC)c(OC)cc12 (stereo not drawn)	?	.	-18%	18µM*	21	-6%
CC(=O)Nc1ccc(NC(=O)C2CCCN2S(=O)(=O)c2cccc3nsnc23)cc1 (stereo not drawn)	-8%	-7%	2%	2%	30	1%
